From PubChem BioAssay AID1626 (SRMLSC, 2009) come the findings set out here.

The structures appear in SMILES notation. Hit rate of the full screen: of about 220,000 compounds, about 2,000 (0.91%) were called active. Another 2% or so got no clear call; they are omitted. The list is a sample of the results. Potency and affinity values are given separately. Unmarked numbers belong to inactive results. Rule as the data show it: inconclusive = inhibition above about 80% without an active follow-up result; inactive = below that; test concentration not stated here.

This assay in a line: M. tuberculosis H37Rv growth inhibitors, H37Rv strain (AID 1626).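 Also: bacteria incubated seven days before Alamar blue readout; 0% = bacteria only wells and 100% = bacteria with antibiotic wells.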 The note with it: stronger effect = higher value, concentration not given here.
As to `CCCCNC(=O)c1[nH]c(C)c(C(C)=O)c1C`, the inhibition (usually the drop in the measured response relative to a control, in per cent) was -1.66%.
In the case of `O=C(O)c1ccc(N/N=C/c2cc3ccccc3nc2Cl)cc1`, the inhibition was 7.73%.
For `Cc1ccc(C(NC(=O)/C=C\c2ccc3c(c2)OCO3)C(=O)Nc2ccc3c(c2)OCO3)cc1` (stereo unspecified), the inhibition was 61.7%.
On to `CC(=O)NCC(=O)N(C)C(C(=O)Nc1ccc2c(c1)OCCO2)c1ccc(C)cc1` (stereo unspecified), for which the inhibition is 2.18%.
On to `Cc1c(Cl)ccc2c(C(N)=O)cc(-c3ccccn3)nc12`, for which the inhibition is 3.8%.
As to `CC(C)n1nc(C(=O)Oc2ccc(Cl)cc2)c2ccccc2c1=O`, the inhibition is 9.19%.
For the molecule `CN1CCN(Cc2nnc3n2-c2ccc(Cl)cc2C(c2ccccc2)=NC3)CC1`, the inhibition was -4.71%.
The same measure for `Clc1ccc2c(c1)C(c1ccccc1Cl)=NCc1nnc(Br)n1-2`: -0.77%; for `O=C(CN1C(=O)NC2(CCCCC2)C1=O)NC1CCCc2ccccc21` (stereo unspecified): -2.8%; for `CN(CC(=O)N1CCN(c2ccc(F)cc2)CC1)S(=O)(=O)c1ccc(F)cc1`: -7.27%.
The same measure for `CC(=O)Nc1ccc(NC(=O)Cn2cc3c(n2)CCCC3)cc1`: -8.53%.
For `CC(=O)c1cccc(NC(=O)Cn2cc3c(n2)CCCC3)c1`, the inhibition was -1.86%.
As for `CCOc1ccc(NC(=O)Nc2cccnc2)cc1`, the inhibition was 16.1%.
For the molecule `NC(=O)CSc1ncnc2c1oc1ccccc12`, the inhibition is 7.24%.
The same measure for `O=C(O)CSc1ncnc2c1oc1ccccc12`: -5.38%; for `COc1ccc(Cc2nnc(NC(=O)c3cccc([N+](=O)[O-])c3)s2)cc1`: 1.81%; for `CCCCNC(=O)c1ccc(Cn2c(=S)[nH]c3c([nH]c4ccc(OC)cc43)c2=O)cc1`: -1.23%.
Consider `O=c1[nH]c(CN2CCOCC2)nc2ccccc12`, for which the inhibition is -6.66%.
The same measure for `N#Cc1ccc(COC(=O)c2ccc3c(=O)[nH]c(CN4CCOCC4)nc3c2)cc1`: -4.45%; for `O=C(c1ccc2c(c1)OCO2)C1CCCN(C(=O)c2cnn(Cc3ccccc3)c2)C1` (stereo unspecified): 5.07%.
The same measure for `CS(=O)(=O)N1CCN(c2ccccc2NC(=O)c2ccc(-c3ccc(Cl)cc3Cl)o2)CC1`: -2.89%.
As for `O=C(O)c1cc2c(s1)-c1ccccc1OC2`, the inhibition is -9.86%.
Regarding `Cc1ccccc1NC(=O)c1ccc(-c2ccc(Cl)cc2Cl)o1`, the inhibition was 66.1%.
The same measure for `Cc1c(NC(=O)c2cc3c(s2)-c2ccccc2OC3)cccc1[N+](=O)[O-]`: 1.27%; for `Cc1cccc(-c2c3c(=O)n(C)c(=O)n(C)c3cn2CCO)c1`: 0.58%.
As for `CCOC(=O)/C(C#N)=C1/C=C(C)NC(c2ccccc2O)=N1`, the inhibition was -1.53%.
